From ChEMBL document CHEMBL4513139, “CO-ADD screening of University of Strathclyde (UK) compounds”
Potency and affinity values are given separately.

System: Staphylococcus aureus
Conditions: Concentration 32 ug.mL-1; ASSAY_TEST Inhibition of Bacterial Growth; detection method Absorption (OD600); MEDIA CAMHB; plate type 384well; NBS; CORNING #3640; time 18 hr

SMILES | Inhibition [%]
Cc1ncc(CNc2cccc(F)c2)c(N)n1 | 13.69
CC(C)n1cc(NC(=O)c2cc(NC(=O)c3cc(NC=O)cn3C(C)C)cn2C)cc1C(=O)NCCCN(C)C.O=C(O)C(F)(F)F | 2.98
COC(=O)c1ccc(C(=O)Nc2cc(C(=O)Nc3cc(C(=O)NCCN4CCOCC4)n(C)c3)n(C)c2)cc1.O=C(O)C(F)(F)F | 12.57
CC(=O)Nc1cc(C(=O)Nc2cc(C(=O)Nc3cc(C(=O)NCCCN(C)C)n(C)c3)n(C)c2)n(C)c1.O=C(O)C(F)(F)F | 20.29
COCCOC1CCN(C(=O)c2cc(NC(=O)c3cc(NC(=O)c4ccc(/C=C/c5cnc6ccccc6c5)cc4)cn3C)cn2C)CC1 | 5.5
Cc1ncc(Cn2cc(CO)nn2)c(N)n1 | 15.8
Cc1ncc(CNc2ccc(C(C)(C)C)cc2)c(N)n1 | -2.14
COC(=O)c1ccc(C(=O)Nc2cc(C(=O)Nc3cc(C(=O)NCCCN(C)C)n(C)c3)n(C)c2)cc1.O=C(O)C(F)(F)F | -1.58
Cc1ncc(Cn2cc(CC(N)C(=O)O)nn2)c(N)n1.Cl (stereo not given) | -6.04
CC(C)CCc1sc(NC(=O)c2cc(NC(=O)c3cc(NC(=O)CCC(=O)O)cn3C)cn2C)nc1C(=O)NCCCN(C)C.O=C(O)C(F)(F)F | 3.82
Cc1ncc(CNc2ccccc2F)c(N)n1 | 17.82
COc1ccc(/C=C(/C(=O)Nc2cc(C(=O)Nc3cc(C(=O)NCCCN(C)C)n(C)c3)n(C)c2)c2ccc(OC)cc2)cc1.O=C(O)C(F)(F)F | 49.85
CC(C)c1sc(NC(=O)c2cc(NC(=O)c3cc(NC(=O)c4cnc(Cl)c(Cl)c4)cn3C)cn2C)nc1C(=O)NCCCN(C)C.O=C(O)C(F)(F)F | 50.09
CC(C)CCc1sc(NC(=O)c2cc(NC(=O)c3ccc(/C=C/c4cc5ccccc5nc4Cl)cc3)cn2C)nc1C(=O)NCCN1CCOCC1.O=C(O)C(F)(F)F | 1.02
COC(=O)c1ccc(C(=O)Nc2cc(C(=O)Nc3cc(C(=O)NCCC(=N)N)n(C)c3)n(C)c2)cc1.O=C(O)C(F)(F)F | 12.34
CN(C)CCCNC(=O)c1cc(NC(=O)c2cc(NC(=O)CCC(=O)O)cn2C)cn1C.O=C(O)C(F)(F)F | 5.68
CCOC(=O)CCC(NC(=O)c1ccc(NCc2cn(Cc3cnc(C)nc3N)nn2)cc1)C(=O)OCC (stereo not given) | -1.1
Cc1ncc(CNc2ccc(F)cc2)c(N)n1 | 25.09
CCOC(=O)c1cc(NC(=O)c2cc(NC(=O)c3nc(N)sc3C(C)C)cn2C)cn1C | 29.56
CN(C)CCCNC(=O)c1cc(NC(=O)c2cc(NC(=O)c3cc(NC(=N)c4ccccc4)cn3C)cn2C)cn1C.O=C(O)C(F)(F)F.O=C(O)C(F)(F)F | 0.44
CC(C)CCc1sc(NC(=O)c2cc(NC(=O)c3ccc(/C=C/c4cc5ccccc5nc4On4nnc5ccccc54)cc3)cn2C)nc1C(=O)NCCN1CCOCC1.O=C(O)C(F)(F)F | -16.43
COC(=O)CCC(=O)Nc1cc(C(=O)Nc2cc(C(=O)NCCC(=N)N)n(C)c2)n(C)c1.O=C(O)C(F)(F)F | 0.86
COc1cccc(C(=N)Nc2cc(C(=O)Nc3cc(C(=O)NCCC(=N)N)n(C)c3)n(C)c2)c1.O=C(O)C(F)(F)F.O=C(O)C(F)(F)F | 96.74
CN(C)CCCNC(=O)c1cc(NC(=O)c2cc(NC(=O)c3ccc(C(=O)O)cc3)cn2C)cn1C.O=C(O)C(F)(F)F | 10.82
CC(=O)N(C(C)=O)c1cc(C(=O)Nc2cc(C(=O)NCCC(=N)N)n(C)c2)n(C)c1.O=C(O)C(F)(F)F | 98.15
CCOC(=O)c1cc(NC(=O)c2cc(NC(=O)c3sc(N)nc3C(F)(F)F)cn2C)cn1C | 23.52
Cc1ncc(Cn2cc(CCCCO)nn2)c(N)n1 | 1.62
COC(=O)CCC(=O)Nc1cc(C(=O)Nc2cc(C(=O)NCCCN(C)C)n(C)c2)n(C)c1.O=C(O)C(F)(F)F | 5.2
CN(C)CCCNC(=O)c1cc(NC(=O)c2cc(NC(=O)c3cc(NC(=N)N)cn3C)cn2C)cn1C.O=C(O)C(F)(F)F.O=C(O)C(F)(F)F | 14.94
CC(C)CCn1cc(NC(=O)c2cc(NC(=O)c3cc(NC(=N)c4ccccc4)cn3C)cn2C)cc1C(=O)NCCCN(C)C.O=C(O)C(F)(F)F.O=C(O)C(F)(F)F | 22.24
